Test in all cases: cell viability relative to vehicle control; higher = less cytotoxic
What all share (conditions): 10 µM

One experiment has as its system K562. In a few lines:
(§1)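 CRISPR-edited mutant clones and isogenic wild-type clones from four leukaemia lines were screened against Selleck bioactive, kinase and epigenetic probe libraries, with identity-inconsistent compounds excluded. Each compound was acoustically dispensed at a single 10 µM dose into 384-well plates holding 2000 cells in 50 µL medium per well. After 48 h the supernatant was removed and CellTiter-Glo luminescence was read. Viability was expressed as percent of the on-plate vehicle control and analysed in Genedata Screener.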

A further experiment has as its system MARIMO. In a few lines: as §1
The next experiment deals with MOLM14. The procedure, abridged:
as §1

A further experiment has as its system OCI-AML2. In a few lines:
as §1

“And” between values parts separate entries of the source, which are not always exact repeats. Equal values may be shown once. Where a name gives a salt, the structure may show the parent alone.

As to `COc1ncc(-c2cc(-c3ncc(CN4C[C@@H](C)O[C@@H](C)C4)o3)c3cn[nH]c3c2)cc1NS(C)(=O)=O`, the cell viability (commonly a read-out of living cells in per cent, often relative to untreated cells) with K562 (SRSF2 genotype: SRSF2 P95H/wt) is 53.5% and 58.5%; in the experiment with K562 (SRSF2 genotype: SRSF2 wt/wt), 61.2%; in the experiment on MARIMO (SRSF2 genotype: SRSF2 P95H/wt) it was 42.6%; in the experiment on MARIMO (SRSF2 genotype: SRSF2 wt/wt) it was 37.1%; in the experiment on MOLM14 (SRSF2 genotype: SRSF2 P95H/wt), 23.5%; in the experiment on MOLM14 (SRSF2 genotype: SRSF2 wt/wt) it was 27.3%. Further, the values for the cell viability with OCI-AML2 (SRSF2 genotype: P95H/wt) and in the experiment with OCI-AML2 (SRSF2 genotype: wt/wt) were 13.1% and 25.8%, respectively.
`Cc1ccc(CNc2ncnc3ccc(-c4ccc(CO)o4)cc23)o1`: the cell viability with K562 (SRSF2 genotype: SRSF2 P95H/wt) is 97.3% and 96.8%; with K562 (SRSF2 genotype: SRSF2 wt/wt) it was 101%; in the experiment on MARIMO (SRSF2 genotype: SRSF2 P95H/wt), 90%; with MARIMO (SRSF2 genotype: SRSF2 wt/wt), 95.8%; in the experiment with MOLM14 (SRSF2 genotype: SRSF2 P95H/wt), 81.7%; in the experiment with MOLM14 (SRSF2 genotype: SRSF2 wt/wt), 94.2%. Moreover, the cell viability in the experiment on OCI-AML2 (SRSF2 genotype: P95H/wt) was 77.5%; in the experiment on OCI-AML2 (SRSF2 genotype: wt/wt), 84.3%.
As to `CN1[C@@H]2CC[C@H]1C[C@@H](OC(=O)c1c[nH]c3ccccc13)C2` [Tropisetron], the cell viability with K562 (SRSF2 genotype: SRSF2 P95H/wt) was 92.1% and 89.1%; in the experiment with K562 (SRSF2 genotype: SRSF2 wt/wt), 97.1%; in the experiment with MARIMO (SRSF2 genotype: SRSF2 P95H/wt) it was 87.4%; with MARIMO (SRSF2 genotype: SRSF2 wt/wt), 89%; in the experiment on MOLM14 (SRSF2 genotype: SRSF2 P95H/wt), 105%; with MOLM14 (SRSF2 genotype: SRSF2 wt/wt), 104%. Besides, the values for the cell viability in the experiment with OCI-AML2 (SRSF2 genotype: P95H/wt) and in the experiment with OCI-AML2 (SRSF2 genotype: wt/wt) were 91.8% and 98.3%, respectively.
In the case of `NCCCC[C@@H]1NC(=O)[C@@H](Cc2ccc(O)cc2)NC(=O)[C@H](CC(=O)O)NC(=O)CNC(=O)[C@H](CCCN=C(N)N)NC1=O` [Cyclo(RGDyK)], the cell viability with K562 (SRSF2 genotype: SRSF2 P95H/wt) is 93.8% and 88.5%; in the experiment on K562 (SRSF2 genotype: SRSF2 wt/wt), 89.8%; with MARIMO (SRSF2 genotype: SRSF2 P95H/wt), 92.8%; in the experiment on MARIMO (SRSF2 genotype: SRSF2 wt/wt), 96.9%; in the experiment with MOLM14 (SRSF2 genotype: SRSF2 P95H/wt), 91.3%; in the experiment on MOLM14 (SRSF2 genotype: SRSF2 wt/wt), 90.9%. Also, the cell viability in the experiment with OCI-AML2 (SRSF2 genotype: P95H/wt) is 94.8%; with OCI-AML2 (SRSF2 genotype: wt/wt), 93.9%.
For the molecule `O=C1c2c(O)cc(O)cc2OC(c2ccc(O)c(O)c2)C1O` (stereo not given) [Taxifolin (Dihydroquercetin)], the cell viability with K562 (SRSF2 genotype: SRSF2 P95H/wt) was 97.9% and 94.4%; in the experiment with K562 (SRSF2 genotype: SRSF2 wt/wt), 91.6%; with MARIMO (SRSF2 genotype: SRSF2 P95H/wt) it was 91.9%; with MARIMO (SRSF2 genotype: SRSF2 wt/wt) it was 96.5%; in the experiment with MOLM14 (SRSF2 genotype: SRSF2 P95H/wt) it was 100%; in the experiment on MOLM14 (SRSF2 genotype: SRSF2 wt/wt), 101%. For the same molecule, the cell viability is 93.5% in the experiment on OCI-AML2 (SRSF2 genotype: P95H/wt) and 96% in the experiment with OCI-AML2 (SRSF2 genotype: wt/wt).
Take `CC(C)n1nc(-c2ccc3oc(N)nc3c2)c2c(N)ncnc21`: the cell viability in the experiment with K562 (SRSF2 genotype: SRSF2 P95H/wt) is 31.8% and 31.3%; in the experiment with K562 (SRSF2 genotype: SRSF2 wt/wt) it was 29.9%; with MARIMO (SRSF2 genotype: SRSF2 P95H/wt), 37.9%; in the experiment on MARIMO (SRSF2 genotype: SRSF2 wt/wt), 32.7%; with MOLM14 (SRSF2 genotype: SRSF2 P95H/wt) it was 13.6%; with MOLM14 (SRSF2 genotype: SRSF2 wt/wt), 15.8%. Further, the cell viability was found to be 6.33% in the experiment with OCI-AML2 (SRSF2 genotype: P95H/wt) and 12% in the experiment with OCI-AML2 (SRSF2 genotype: wt/wt).
For `C[C@@](Cc1ccc(O)c(O)c1)(NN)C(=O)O` [Carbidopa], the cell viability in the experiment with K562 (SRSF2 genotype: SRSF2 P95H/wt) was 103% and 92.2%; in the experiment with K562 (SRSF2 genotype: SRSF2 wt/wt), 101%; in the experiment with MARIMO (SRSF2 genotype: SRSF2 P95H/wt), 92.1%; in the experiment with MARIMO (SRSF2 genotype: SRSF2 wt/wt), 98.2%; with MOLM14 (SRSF2 genotype: SRSF2 P95H/wt), 93.3%; with MOLM14 (SRSF2 genotype: SRSF2 wt/wt), 98.4%. For the same molecule, the figures for the cell viability with OCI-AML2 (SRSF2 genotype: P95H/wt) and in the experiment on OCI-AML2 (SRSF2 genotype: wt/wt) were 93.9% and 107%, respectively.
As to `O=C(Nc1ccccc1)c1cc([N+](=O)[O-])ccc1Cl`, the cell viability is 91.7% and 96.2% in the experiment with K562 (SRSF2 genotype: SRSF2 P95H/wt); 81.4% in the experiment on K562 (SRSF2 genotype: SRSF2 wt/wt); 86.8% in the experiment with MARIMO (SRSF2 genotype: SRSF2 P95H/wt); 90.8% with MARIMO (SRSF2 genotype: SRSF2 wt/wt); 89.3% in the experiment with MOLM14 (SRSF2 genotype: SRSF2 P95H/wt); 101% in the experiment on MOLM14 (SRSF2 genotype: SRSF2 wt/wt). In addition, the cell viability with OCI-AML2 (SRSF2 genotype: P95H/wt) is 90.1%; in the experiment on OCI-AML2 (SRSF2 genotype: wt/wt), 91.8%.
`CC(C)c1cc(-c2ccc(F)c3ccccc23)nc(N)n1`: the cell viability in the experiment with K562 (SRSF2 genotype: SRSF2 P95H/wt) was 95.5% and 96.7%; in the experiment with K562 (SRSF2 genotype: SRSF2 wt/wt), 94.9%; in the experiment on MARIMO (SRSF2 genotype: SRSF2 P95H/wt) it was 89.5%; in the experiment with MARIMO (SRSF2 genotype: SRSF2 wt/wt), 98.3%; in the experiment on MOLM14 (SRSF2 genotype: SRSF2 P95H/wt), 93.1%; with MOLM14 (SRSF2 genotype: SRSF2 wt/wt), 97.9%. Also, the values for the cell viability with OCI-AML2 (SRSF2 genotype: P95H/wt) and in the experiment with OCI-AML2 (SRSF2 genotype: wt/wt) were 89.7% and 101%, respectively.
Turning to `CNCCCC12CCC(c3ccccc31)c1ccccc12` [Maprotiline hydrochloride], the cell viability in the experiment with K562 (SRSF2 genotype: SRSF2 P95H/wt) was 76.7% and 74.8%; with K562 (SRSF2 genotype: SRSF2 wt/wt), 71.2%; in the experiment on MARIMO (SRSF2 genotype: SRSF2 P95H/wt), 65.2%; in the experiment with MARIMO (SRSF2 genotype: SRSF2 wt/wt) it was 71.2%; in the experiment on MOLM14 (SRSF2 genotype: SRSF2 P95H/wt) it was 64.4%; in the experiment with MOLM14 (SRSF2 genotype: SRSF2 wt/wt), 83.2%. Further, the cell viability stood at 51.1% in the experiment on OCI-AML2 (SRSF2 genotype: P95H/wt) and 56.8% in the experiment with OCI-AML2 (SRSF2 genotype: wt/wt).
